According to PubChem BioAssay AID504861 (Broad Institute, 2011):
Hit rate of the full screen: of about 1,200 compounds, about 290 (24%) were called active. Inconclusive results (about 3%) are left out. The list is a sample of the results. Measured potencies and affinities stand elsewhere. A number with no mark means an inactive call.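 The calls were made as follows: active = compounds lowering cell viability signal with fitted half-maximal concentration at most ten times their highest tested concentration; inconclusive = flat fit with 30 to 70% signal loss, or poor fit; inactive = the rest.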

test: cytotoxicity in HEK293T cells – cell-based, CellTiter-Glo luminescence, cherry-picks, cytotoxicity control for LMP1 NF-kB inhibitor project, dose response (AID 504861); settings: HEK293T viability, CellTiter-Glo ATP luminescence, 48 h; series mostly up to 26 µM; activity change, negative = cytotoxicity: at the top concentration

Compound | activity change, negative = cytotoxicity [%] | outcome
O=C(Cn1nc(C(F)(F)F)c2c1CCC2)NC1CCCCC1 | 4.08 | 
O=[N+]([O-])c1cc(/C=N\O)ccc1Oc1ccc(F)cc1 | 5.67 | 
O=C(NNC(=S)Nc1ccc(Cl)c(Cl)c1)c1ccccn1 | -19.9 | 
COc1cc2cc(C(=O)Nc3ccc4c(c3)OCCO4)[nH]c2cc1OC | -0.796 | 
CC(=O)Nc1ccc(NC(=O)C(c2ccccc2)c2ccccc2)cc1 | -2.38 | 
COCCCn1cnnc1SCC(=O)Nc1ccc(S(=O)(=O)N2CCCC2)cc1 | 12.5 | 
CC1CCN(C(=O)/C(=C\c2cccs2)NC(=O)c2ccccc2)CC1 | 5.12 | 
COc1ccc(C=C2OC(=O)C(C(C)=O)=C2O)cc1 | -1.68 | 
Cc1cc(C(=O)CN2C(=O)c3ccccc3C2=O)c(C)n1Cc1cccs1 | 10.9 | 
Cc1cccc(C)c1NC(=O)CN(C)CC(=O)Nc1ccccc1Oc1ccccc1 | -1.44 | 
COCCn1c(SCC(=O)NCc2ccco2)nnc1-c1c[nH]c2ccccc12 | 2.05 | 
c1ccc(OCCSc2nnc3sc4ccccc4n23)cc1 | 5.22 | 
CC(C)Oc1ccc(C2CC(=O)NC2=O)cc1 (stereo not drawn) | 12.5 | 
COCC(=O)N(C)c1nnc(-c2ccccn2)s1 | 17.7 | 
CCOC(=O)c1c2c(n(C)c1C)C(=O)C(=O)c1ccc(Br)cc1-2 | -12.8 | 
CCOC(=O)N1CCC(n2c(=S)[nH]c3ccccc3c2=O)CC1 | 1.51 | 
N#CC(C#N)c1ccnc2ccccc12 | -7.37 | 
O=C(O)/C=C/c1ccc(Cn2ccnc2)cc1 | 2.13 | 
Cc1ccc(C(=O)Nc2cccc(C(F)(F)F)c2)cc1Nc1ncnc2nc[nH]c12 | 12.7 | 
Cc1ccc(C(=O)Nc2cccc(C(F)(F)F)c2)cc1NC(=O)c1ccno1 |  | inactive
CCN1CCN(Cc2ccc(NC(=O)c3ccc(C)c(NC(=O)c4nccn4C)c3)cc2C(F)(F)F)CC1 | 3.7 | 
CCN1CCN(Cc2ccc(NC(=O)c3ccc(C)c(NC(=O)c4ccno4)c3)cc2C(F)(F)F)CC1 |  | inactive
CCN1CCN(Cc2ccc(NC(=O)c3ccc(C)c(NC(=O)c4cccc5[nH]ccc45)c3)cc2C(F)(F)F)CC1 | -0.532 | 

Compound | activity change, negative = cytotoxicity [%] | outcome
CCN1CCN(Cc2ccc(NC(=O)c3ccc(C)c(NC(=O)N4CCNC4=O)c3)cc2C(F)(F)F)CC1 | -9.91 | 
COc1cccc(CC(=O)NNC(=O)c2ccc3c(c2)OCO3)c1 | 6.09 | 
COC(=O)c1c(O)ccc(Oc2ccccc2)c1C(=O)OC | 5.13 | 
CCC(=O)NC(=S)Nc1ccccc1C(F)(F)F | 4.64 | 
N#CC1=C(N)N2C(=C(C#N)C1c1cccc(Br)c1)Nc1ccccc12 (stereo not drawn) | 9.3 | 
C[C@@H](C(=O)Nc1ccc2c(c1)OCCO2)n1c(=O)[nH]c2ccccc2c1=O | 2.03 | 
Cc1nnc(SCC(=O)N2CCC(c3noc4ccc(F)cc34)CC2)s1 | -0.633 | 
S=C1SCN(Cc2ccco2)CN1Cc1ccco1 | -12.8 | 
O=C(CN(Cc1cccs1)C(=O)CNS(=O)(=O)c1ccccc1)NCc1ccco1 | 7.49 | 
COC(=O)c1ccc2nc(-c3cccc(N)c3)cn2c1 | 3.13 | 
Cc1ccc(S(=O)(=O)N2CCN(C(=O)CSc3nnnn3C)C2)cc1 | 10.2 | 
O=C(O)C1CC(=O)N(c2ccc(Br)cc2)C1 (stereo not drawn) | 8.11 | 
CCOc1ccc(C(=O)NC(=S)N(Cc2ccccc2)Cc2ccccc2)cc1 | 8.82 | 
COCCn1c(C)cc(C(=O)COc2ccc(C)nc2[N+](=O)[O-])c1C | 0.258 | 
C=CCN(c1ccc(C(=O)Nc2ccc3c(c2)n(C)c(=O)n3C)cc1)S(C)(=O)=O | 18.2 | 
CC(C)N1CCN(c2ccc(OC[C@H]3CO[C@](Cn4cncn4)(c4ccc(Cl)cc4Cl)O3)cc2)CC1 | 15.5 | 
CC(C)Oc1ccc(C(=O)Nc2nnc(SCC(=O)N3CCOCC3)s2)cc1 | 6.68 | 
CCOc1ccc(N/C=C/C(=O)c2ccccc2)cc1 | -0.393 | 
Clc1cccc(CN2CCCCCC2)c1 | 10.6 | 
CC(=O)c1ccc(N2CCN(c3ccnc4cc(Cl)ccc34)CC2)cc1 | 13.3 | 
c1ccc(C2c3[nH]c4ccccc4c3CCN2Cc2cccn2-c2ccccn2)nc1 (stereo not drawn) | -10.6 | 
Cn1c(=O)c2ncn(CC(=O)O)c2n(C)c1=O | 4.94 | 
Cc1cc(C)c(S(=O)(=O)Nc2nnc(CC(C)C)s2)c(C)c1 | -7.02 | 

Compound | activity change, negative = cytotoxicity [%] | outcome
CCn1c(=O)c2c(cnn2C)c2ccccc21 | -0.458 | 
COc1cc(Cl)cc(C(c2c(C(=O)O)[nH]c3ccccc23)c2c(C(=O)O)[nH]c3ccccc23)c1O | 1.58 | 
O=C1CC(c2ccccc2)Oc2ccccc21 (stereo not drawn) | 0.786 | 
CCOC(=O)c1c(NC(=O)C2C3CCC(O3)C2C(=O)O)sc(C)c1-c1ccc(F)cc1 (stereo not drawn) | 5.9 | 
Cc1nc2sc(C(N)=O)c(N)c2c2c1CCCC2 | 9.87 | 
O=C(NC(Cc1c[nH]c2ccccc12)C(=O)Nc1ccc(F)c([N+](=O)[O-])c1)c1cccs1 (stereo not drawn) | -7.73 | 
COCC(=O)N1CCC(Oc2ccc(C(=O)N3C[C@H]4CC[C@H]3C4)cc2)CC1 | -0.594 | 
CC1=C(C(=O)OCc2ccc3c(c2)OCO3)C(c2ccc(Cl)cc2)NC(=O)N1 (stereo not drawn) | -5.93 | 
COc1ccc(N2Cc3cccc(C(=O)NC(C)CCc4ccco4)c3C2=O)cc1 (stereo not drawn) | 3.59 | 
COc1ccc(CCNC(=O)CSC(=O)c2ccccc2)cc1OC | 7.63 | 
CCCN(CC1CC1)c1nc(C)nc(Nc2c(Cl)cc(Cl)cc2Cl)c1Cl | 1.47 | 
CC(C)Nc1nnc(SCC(=O)c2c(N)n(Cc3ccccc3)c(=O)n(C)c2=O)s1 | 1.95 | 
COc1cccc(C(=O)OCn2nnc3ccccc3c2=O)c1OC | 11 | 
COc1ccc(C(=O)Nc2ccc(N3CCN(C(=O)c4ccccc4C)CC3)cc2)cc1 | -2.23 | 
COc1ccc2sc3c(=O)[nH]c4ccccc4c3c2c1 | 14.3 | 
CCOc1ccccc1C(=O)N[C@H](C(=O)OCc1cc([N+](=O)[O-])cc2c1OCOC2)C(C)C | 8.07 | 
Cc1ccc(S(=O)(=O)N2CCCCC2)cc1NC(=O)CNc1ccccc1N1CCCC1=O | 3.36 | 
O=C(c1ccc(Cl)cc1)N1CCN(CCOc2ccccc2)CC1 | 0.74 | 
Cn1c(CC(=O)Nc2ccc(F)cc2)nnc1SCC(=O)Nc1nncs1 | 2 | 
O=C(O)c1ccc(C=NNC(=O)c2cccc3ccccc23)cc1 | 10.4 | 
Cc1cccc(/C=N/NC(=O)CNc2cccc3ccccc23)n1 | -0.716 | 
O=C(/C=C/Nc1cccc(C(F)(F)F)c1)C(F)(F)F | -1.79 | 
